Bioassay records: PubChem BioAssay, National Center for Advancing Translational Sciences (NCATS)
Many of the other results were omitted from the sample, so hits are more common in it than they were.
Integrin act MD = activators of alpha7 integrin expression for muscular dystrophy; Potency, µM (titrated, usually from 38.3 µM), for inactives: top-dose activation, hits mostly activators; 0.064% of 350,000 active; alpha7betagal myoblasts, beta-gal FDG fluorescence, 48 h;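 further: potency means the concentration at half of the fitted maximal effect; 100% = response of the positive control SU9516; nearly all actives have a fitted effect of over 60% in size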
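Alpha7betagal+/- myoblasts (passage 13) were plated 16-24 hr, then exposed to compounds (1:260 dilution of DMSO stock) for 48 hours at 37C. After MPER lysis, β-galactosidase reporter activity was read as FDG fluorescence (ex 480/em 540) after 30 minutes.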
ERG Ets-DNA blk = blocks human ERG Ets domain binding to DNA; fluorescence polarization, His-ERG Ets domain / labelled DNA; 0.028% of 370,000 active; P11308; Potency, µM (titrated, usually from 76.9 µM), without a hit: top-dose FP activity, negative = inhibition, actives largely listed as inhibitors; active means well fitted inhibition curve with a large enough effect in the polarisation, with a control signal flat; inconclusive means small, poorly fitted or top-dose-only effect, or effect the other way, or a change in a side signal; inactive means no such curve, though single readings can be large or run the other way; the % refers to the polarisation;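 further: polarization taken with two DNA probes labelled with fluorescein and Texas red; potency means the concentration at half of the fitted maximal effect; % of control where 0% means no effect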
Target sequence (P11308 whole entry, looked up, the tested form may be a part): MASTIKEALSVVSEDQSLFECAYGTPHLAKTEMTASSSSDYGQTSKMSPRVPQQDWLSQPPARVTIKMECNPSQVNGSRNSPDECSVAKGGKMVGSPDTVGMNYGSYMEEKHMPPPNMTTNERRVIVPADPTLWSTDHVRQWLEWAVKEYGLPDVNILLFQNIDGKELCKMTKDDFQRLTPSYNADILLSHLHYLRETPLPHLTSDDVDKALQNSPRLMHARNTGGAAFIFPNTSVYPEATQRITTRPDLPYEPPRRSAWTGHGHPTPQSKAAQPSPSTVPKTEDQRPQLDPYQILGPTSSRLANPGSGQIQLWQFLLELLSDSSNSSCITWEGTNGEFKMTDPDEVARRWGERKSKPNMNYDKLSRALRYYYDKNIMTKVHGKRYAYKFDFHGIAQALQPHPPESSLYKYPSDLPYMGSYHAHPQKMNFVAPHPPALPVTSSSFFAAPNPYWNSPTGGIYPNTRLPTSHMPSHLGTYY
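His-tagged ERG Ets domain (1 uM in the protein solution; 300mM KCl, 50mM Tris-HCl, 1mM EDTA, 1mM DTT, pH 7.5) received compound, then a probe mix of 5 nM fluorescein-DNA and 100nM Texas-615-DNA. Fluorescence polarization was read for both dyes.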
Giardia killer = Giardia lamblia killing. Giardia lamblia trophozoite viability. activity change, % at 7.66 µM, hits read low. 0.15% of 340,000 active; in the data active means activity change below about -80%; inconclusive means between about -30% and that limit;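 further: parasites exposed to compound for two days anaerobically before the ATP read; on the % scale 0 is the no-effect control and ±100 the full control effect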
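Trophozoite viability was measured as ATP-dependent luminescence, read 15-30 min after reagent addition. Before that, parasites at 100 cells/well were exposed to compounds for 48 h, anaerobically, at 37 deg C.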
RORg inh = inhibitors of mouse ROR gamma transcriptional activity. Drosophila S2 Gal4-RORgamma UAS-luciferase reporter, 20 h. AID 2551. 5.4% of 310,000 active. Potency, µM (titrated, usually from 53.6 µM), without a hit: at the highest dose activity change, negative = inhibition, usual class: inhibitors. P51450; further: potency means the concentration at half of the fitted maximal effect; on the % scale 0 is the no-effect control and ±100 the full control effect; nearly all actives have a fitted effect of over 60% in size
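Schneider cells (Drosophila), stable Gal4 DBD–ROR gamma + UAS-luc; 1 hr cmpd preincubation; Cu2+ induction 700 uM final; 20 hr ambient; luminescence.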
Gal4-VP16 FLuc = counter-screen for ROR gamma inhibitors: Gal4-VP16 reporter; Drosophila S2 Gal4-VP16 UAS-luciferase, luminescence, 20 h; Potency, µM (series often up to 53.6 µM), for inactives: at the top dose activity, negative = inhibition, hits mostly inhibitors; 3.5% of 310,000 active; AID 2546;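 further: Gal4-VP16 expression switched on by copper sulfate through the metallothionein promoter; potency means the concentration at half of the fitted maximal effect; on the % scale 0 is the no-effect control and ±100 the full control effect; nearly all actives have a fitted effect of over 50% in size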
* marks the source's active call; other numbers are inactive results; ? = inconclusive; . = no result shown; ! = a repeat was not active; [ ] = another dose, or the depositor's remark. Unless noted, the call rests on the fitted dose curve; in most records, active means well fitted curve in the direction sought with a large enough effect; inconclusive means small, poorly fitted or top-dose-only effect, or another doubt; inactive means no such curve, though single readings can be large; an effect the other way counts as inactive or inconclusive.

SMILES | Integrin act MD | ERG Ets-DNA blk | Giardia killer | RORg inh | Gal4-VP16 FLuc
CC1CN(S(=O)(=O)c2cccc(C(=O)OC/C(O)=C(\C#N)c3nc4ccccc4[nH]3)c2)CC(C)O1 (centres undefined) | 3% | -3% | 5 | 11µM* | ?
Cn1c(-c2sc(=S)n(-c3ccccc3)c2N)nc2ccccc21 | 14% | -11% | 12 | 7.9µM* | -2%
CCn1cc(C2=NCC(C)O2)c2ccccc21 (centres undefined) | -3% | -9% | -8 | 18µM* | ?
CCCc1c(OCCCCc2nn[nH]n2)ccc(C(C)=O)c1O | . | ? | -25 | ? | 13µM*!
Cc1ccc(Cn2cc(/C=N/Nc3ccc([N+](=O)[O-])cn3)c3ccccc32)cc1 | -6% | 3% | 17 | 11µM* | 7.9µM*
Cc1ccc(Nc2nc(C)cc(C)n2)c(C(=O)O)c1 | . | -5% | . | . | .
Cc1ccc(/C=N/NC(=O)c2nnn(-c3nonc3N)c2C)o1 | -7% | 6% | 11 | 3% | -4%
O=C(NC(=S)Nc1nc(-c2ccccc2)cs1)c1ccco1 | 2% | 7% | 4 | 3.5µM* | ?
COc1ccc(S(=O)(=O)NCc2cccnc2)cc1Br | -8% | -3% | 16 | ? | 11µM*
NCCCCCc1nnc(SCc2ccc(Cl)c(Cl)c2)o1 | -33% | 3% | -4 | ? | 10µM*
CCC(C(=O)Nc1cccnc1)c1ccccc1 (centres undefined) | 12% | 6% | 14 | . | .
CS(=O)(=O)c1ccc(C(=O)OCc2nnc(-c3ccccc3)o2)cc1[N+](=O)[O-] | -68% | -4% | 5 | 16µM* | 13µM*
COC(=O)/C=C1\S/C(=N/N=C/c2ccccc2)NC1=O | -18% | 1% | 2 | ? | ?
CC(=O)c1ccc(S(=O)(=O)Nc2ccc(C(=O)N3CCC3)cc2)cc1 | 13% | 4% | ? | . | .
CC(C)c1cc(C(=O)NNC(=S)NCc2ccco2)c(O)c(C(C)C)c1 | 0% | -4% | -4 | 13µM* | ?
Cc1ccccc1C(=O)NCC(=O)c1ccccc1 | ? | 5% | -28 | . | .
O=C(O)Cn1cc(F)c(=O)[nH]c1=O | -20% | 0% | 3 | . | .
O=C(CCC(=O)NC1CCCCC1)NCc1ccc(F)cc1 | 6% | 7% | -8 | ? | -3%
CC1CCN(C(=S)NC(=O)c2ccccc2)CC1 | -16% | -13% | -12 | 2.8µM* | 4.5µM*
CCOc1c2c(nc3ccc(Cl)cc13)CCC2 | 5% | -3% | -10 | 11µM* | -24%
Cc1ccc([N+](=O)[O-])cc1NC(=O)CCSc1ccc(Cl)cc1 | -3% | 4% | 11 | -45% | -7%[0.365 µM]
CC(C)[C@H]1COC(NC2=N[C@@H](C(C)C)CO2)=N1 | 2% | 1% | ? | ? | -9%
Cc1ccc(C(=O)NC(=S)Nc2cccnc2Cl)cc1 | -4% | -4% | 2 | 5µM* | ?
COc1ccccc1CN1CCC2(CC1)CCN(C(=O)c1cccn1C)CC2 | . | . | . | -14% | -13%
O=C1NC(=S)N/C1=C\c1cccnc1 | 16% | 12% | 18 | 2µM* | ?
SMILES | Integrin act MD | ERG Ets-DNA blk | Giardia killer | RORg inh | Gal4-VP16 FLuc
CN(c1ccccc1)S(=O)(=O)c1ccc(C(=O)Nc2nnc(C3CC3)o2)cc1 | 9% | 2% | ? | 0.32µM* | 1µM*
Cc1cccc(NC(=S)Nc2ccc(Oc3ccccc3)cc2)n1 | -42% | 1% | 32 | 9% | ?
O=C(/C=C/c1c(Cl)cccc1Cl)n1cccn1 | -29% | -10% | -3 | ? | 11µM*
Clc1ccc(COn2c(-c3ccc(Cl)cc3)nc3ccccc32)cc1 | 0% | -2% | 3 | 11µM* | 21%
Cc1nnc(N/N=C/c2c(Cl)cccc2Cl)n1N | 0% | 3% | 1 | ? | ?
O=c1c(NCCc2ccc(Cl)cc2)c(-c2ccccc2)c1=O | 0% | -8% | 4 | -2% | -3%
Cc1ccc(C)c(NC(=O)c2cc(-c3ccccc3)nn2-c2ccccc2)c1 | -16% | 1% | -5 | 15% | 22µM*
COc1cccc2cc(C(N)=O)/c(=N/NC(=O)COc3ccc(Cl)cc3)oc12 | . | . | . | 25% | 2%
CCOC(=O)c1c(NC(=O)COc2cccc(C(F)(F)F)c2)sc2c1CCCCC2 | . | 0% | . | . | .
COc1ccc(N2CSC3=C(C#N)C(c4cc(OC)c(OC)cc4OC)CC(=O)N3C2)c(OC)c1 (centres undefined) | -32% | 3% | 12 | 13µM* | 4%
COc1ccc(Cl)c2sc(N(CCN(C)C)C(=O)c3ccc4c(c3)OCCO4)nc12 | -47% | 10% | 8 | . | .
CC(=O)Nc1ccc(NC(=S)Nc2ccc(Br)cc2)cc1 | -35% | 8% | -2 | -22% | 1%
COc1ccc(NC(=S)N2CCc3ccccc32)cc1OC | ? | -8% | 7 | 8.9µM* | ?
CC12CCC(c3nnc(SCc4ccc(Cl)cc4)nc31)C2(C)C (centres undefined) | -9% | -11% | -6 | ? | 1%
Cc1ccccc1C(=O)Oc1ccc(Br)cc1C(=S)N1CCCC1 | -38% | -1% | -12 | 11µM* | ?
COc1cccc2c1OCC(C(=O)O)C2 (centres undefined) | -20% | 16% | 5 | 1% | 7%
Cc1cc(SCC(=O)NCCC2=CCCCC2)nc2ccccc12 | -11% | -8% | -3 | ? | 6.3µM*
Cc1ccc(CNC(=S)NC2CCC(C(C)(C)C)CC2)cc1 (centres undefined) | -19% | 4% | 0 | 2.8µM* | 5µM*
Oc1cccc(C=Nc2cccc3ccccc23)c1O | -53% | 6% | -21 | 11µM* | 13µM*
Fc1ccc(-[n+]2nc(Nc3ccccc3)sc2-c2c3ccccc3cc3ccccc23)cc1 | -45% | -25% | 7 | 10µM* | -18%
COc1ccc(CNC(=S)Nc2cccc(F)c2)cc1 | -5% | 6% | 0 | 10µM* | 6.3µM*
CCOc1ccc(S(=O)(=O)NCCC(=O)OCC(=O)Nc2cc(C)on2)cc1 | -17% | -15% | 17 | 7% | 3%
O=C(O)CCC(=O)NNC(=O)COc1cccc(Cl)c1 | -4% | -4% | -9 | -26% | -7%
Cc1ccc(Cn2cccc2C2=NC(C)CO2)cc1 (centres undefined) | -3% | -5% | -8 | 18µM* | -7%
O=C(CC1(CC(=O)N2CCOCC2)CCCC1)Nc1ccccc1 | -4% | 6% | -1 | . | .
CCOc1cc(NC(=S)NCCCOC)c(OCC)cc1NC(=O)c1cccs1 | -12% | 8% | -10 | 14µM* | ?
